High-throughput results from PubChem.
Autophagy HCS: modulators of autophagy | MEF GFP-LC3 puncta imaging; test concentration mostly 10 µM | calls only at 10 µM (by protocol) | AID 463193 | actives 0.98% (n = 190,000);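 active = percentage of spot-positive cells more than 3 SD above its plate mean, without a fluorescence outlier flag or 80% toxicity; inconclusive = no clear call, values can overlap the other calls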;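 note: spot-positive cell cutoff set from DMSO-treated cells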
Ins promoter up: MIN6 insulin promoter up-regulation. actives 0.3% (n = 190,000). MIN6 insulin promoter-GFP reporter, high-content imaging; stronger effect = higher value. z-score at 5 µM;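 active = z-score above 3 at 5 µM with at least 500 cells counted in the well; inconclusive = wells under 500 cells, flagged as cytotoxic or low count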
INS promoter inh: TRM-6 insulin promoter activity inhibition | inhibition, % at 2 µM | TRM-6 cells (human fetal islet line), insulin promoter-eGFP reporter, imaging; reporter expression induced with tamoxifen | AID 1273 | actives 0.9% (n = 130,000);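 active = inhibition above the mean plus 3 SD, with well images judged a real hit on visual review, cut at about 60% in these data, passing the limit was not always enough; inconclusive = inhibition over the cutoff but images rejected on review; inactive = inhibition not above the cutoff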
PTEN del growth: PTEN-deleted cell growth suppression; HCT116 PTEN-null viability, CellTiter-Glo, 60 h; stronger effect = lower value; viability, % at 10 µM; actives 1.2% (n = 140,000); AID 827;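 active = viability at or below a set limit, 4 SD under the median of all tested compounds, cut at about 3.7% in these data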;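 note: PTEN knockout HCT116 line with beta catenin targeted HCT116 as companion control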
L major viab: inhibitors of Leishmania major promastigote growth; AID 1063; actives 9% (n = 200,000); Leishmania major promastigotes, resazurin fluorescence viability; inhibition, % at 10 µM; in the data active = inhibition above about 50%;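 note: promastigotes grown with compound for 44 hours at 28 °C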
bCat KO growth: beta-catenin-lacking colon tumor cell growth suppression; HCT116 beta-catenin knockout viability, CellTiter-Glo, 60 h; stronger effect = lower value; viability, % at 10 µM; actives 1.5% (n = 140,000); AID 818;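 active = viability at or under a set limit, the compound median less 4 SD, cut at about 6% in these data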;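 note: 0% = Hyamine 1622 control at 20 µM and 100% = untreated cell control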
L major 1uM: blocks Leishmania major promastigote growth at 1 uM, repeat screen; shares compounds with L major viab; AID 1258; actives 13% (n = 1,100); inhibition, % at 1 µM; L. major promastigote growth, resazurin fluorescence, 48 h;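 active = inhibition above about 50% in both repeat tests, limit read from the data; inconclusive = one repeat under the set limit, the other over it; inactive = both repeats under the set limit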
Starred values were filed as active, the others as inactive; i = inactive; u = inconclusive; x = not tested or not shown. Rows were chosen to be rich in hits. Some 9.6% of all compounds tested hit in one or more screens of this group.

SMILES | Autophagy HCS | Ins promoter up | INS promoter inh | PTEN del growth | L major viab | bCat KO growth | L major 1uM
COc1ccc(CSc2cccc3cccnc23)cc1[N+](=O)[O-] | i | -0.14 | 56.7 | 86.0 | -2.9 | 91.5 | x
COc1ccc(CC(=O)OC(C)CN2CCCC2)cc1 (configuration not stated) | i | -0.05 | 14.3 | 95.5 | 99.5* | 87.8 | -10.8
O=[N+]([O-])c1cc(Cl)ccc1-c1nc(-c2ccccc2)no1 | i | 0.01 | -20.7 | 81.6 | 89.5* | 81.5 | -20.7
N/C(=N\O)c1ccc(Cl)cc1Cl | x | 0.05 | x | x | x | x | x
COc1ccc(N2C3=C(CC4=C2CCCC4=O)C(=O)CCC3)cc1 | i | x | 18.4 | 82.9 | 25.5 | 94.8 | x
CN(Cc1cnn(C)c1)C(=O)C1CCCCC1C(=O)O (configuration not stated) | i | x | -272.1 | 91.3 | 53.7* | 92.3 | -11.5
COC(=O)[C@@]1(Cc2ccc(F)cc2)[C@H]2c3cc(C(=O)N(C)C)n(C[C@H](O)CO)c3C[C@H]2CN1C(=O)c1ccccc1 | i | -0.01 | -10.0 | 89.7 | -0.1 | 84.1 | x
O=C(Nc1nc(-c2ccccc2)cs1)c1ccc(N2CCOCC2)c([N+](=O)[O-])c1 | i | -0.71 | x | 12.7 | 98.2* | 9.9 | 14.0
CCc1ccc(N2CC(O)(c3cccs3)[N+]3=C2SCCC3)cc1 (configuration not stated) | i | -3.76 | 16.7 | x | 72.5* | x | 3.6
O=C(C1CCCN(S(=O)(=O)c2ccc(Cl)cc2)C1)N(Cc1cccs1)C1CC1 (configuration not stated) | i | -0.53 | -43.8 | 74.5 | 4.1 | 72.0 | x
Cc1cc(OCc2nn[nH]n2)c2c(-c3ccccc3)cc(=O)oc2c1 | i | 0.05 | x | 93.6 | -14.8 | 99.0 | x
COc1ccc(C(=O)C(CN2CCOCC2)c2ccccc2)cc1F (configuration not stated) | i | 0.13 | 71.4* | 1.3* | 100.5* | 1.6* | 85.7*
CCc1ccc2[nH]c(=O)c(C(c3nnnn3CCOC)N3CCN(c4ccccc4)CC3)cc2c1 (configuration not stated) | i | x | 15.6 | 75.7 | -2.7 | 92.6 | x
CC(=O)Nc1ccc(S(=O)(=O)NNC(=O)c2ccc(S(=O)(=O)N3CCCCC3)cc2)cc1 | i | -0.23 | -44.4 | 96.0 | 40.4 | 85.8 | x
CCOC(=O)N/N=C/c1ccc(N(CC)CC)cc1O | i | -0.02 | -30.8 | 26.7 | -11.8 | 32.0 | x
CN(C)CCCN=c1cc(-c2ccccc2)oc2ccc(Cl)cc12 | i | -0.2 | -62.5 | x | 100.5* | x | 88.8*
Cc1nn(C)c(Cl)c1CN1CCN(C2CCCCC2)C(CCO)C1 (configuration not stated) | i | x | x | x | -3.7 | x | x
Cc1cc(C(=O)N/N=C/c2cccc([N+](=O)[O-])c2)c(C)o1 | i | x | -2.4 | 90.1 | -1.5 | 82.0 | x
CCCN(Cc1cc2ccc(C)cc2[nH]c1=O)S(=O)(=O)c1ccccc1 | i | x | 2.9 | 79.8 | 63.5* | 88.6 | -12.2
Cc1ccc2c(c1)C1CN(C)CCC1N2C(=S)NC(=O)c1ccc(Br)cc1 (configuration not stated) | i | 0.1 | -21.4 | x | 99.3* | x | -6.8
O=C1CC(Cc2ccccc2)C(=O)N1CCCn1ccnc1 (configuration not stated) | i | 0.42 | 42.1 | 105.1 | 98.8* | 96.0 | -4.8
CCCN(CCC)c1nc2ccccc2n2c(C)nnc12 | i | 0.16 | -12.5 | 84.5 | 82.1* | 86.1 | -9.1
CNc1ccccc1C(C)(C)c1cc(-c2cccc(Br)c2)no1 | i | x | x | x | 99.3* | x | 87.9*
COCCNS(=O)(=O)c1ccc(F)c(OC)c1 | i | -0.25 | -50.0 | 88.9 | -3.4 | 94.2 | x
Cc1ccc(C2CC(=O)c3cnn(-c4nc(C)cc(C)n4)c3C2)cc1 (configuration not stated) | i | -0.1 | -131.0 | 95.7 | 74.8* | 83.6 | 15.6
SMILES | Autophagy HCS | Ins promoter up | INS promoter inh | PTEN del growth | L major viab | bCat KO growth | L major 1uM
O=C(Nc1ccccc1-c1nc2ccccc2s1)c1cccnc1 | i | -0.82 | 10.8 | 82.0 | 94.6* | 78.4 | 6.0
CCOC(=O)c1ccc2ncc(C(=O)OCC)c(NCc3ccco3)c2c1 | i | -0.34 | x | 76.5 | 56.9* | 74.0 | 2.4
COc1ccc(CCN=C(N)C(C)c2ccccc2)cc1OC (configuration not stated) | x | -0.47 | x | x | x | x | x
Cc1ccc(-n2nnnc2CCl)cc1 | i | -1.17 | x | x | 95.7* | x | 14.7
NC(=O)CN(N=Nc1cccc([N+](=O)[O-])c1)c1cccc([N+](=O)[O-])c1 | i | -0.26 | x | x | 55.0* | x | 28.0
CCOC(=O)c1c2c(n(C)c1C)C(=O)C(=O)c1ccc(Br)cc1-2 | i | x | 4.8 | x | 100.0* | x | 97.9*
CN(C(=O)c1ccc2c(c1)SC1=NS(=O)(=O)CCN12)C(c1ccccc1)c1ccccc1 | i | -2.87 | 17.9 | 77.0 | 74.7* | 81.0 | -17.3
CNC(=O)COC(=O)c1ccc(NC(=O)CC#N)cc1 | i | 0.18 | -5.4 | 111.0 | -2.8 | 95.7 | x
CCCCN1C2CCCC1CC(NC(=O)C1CCCCC1)C2 (configuration not stated) | i | x | -66.7 | 95.0 | 87.6* | 95.5 | -7.7
CC12COC3(P(=O)(c4ccccc4)c4ccccc4)CC1CCC23CP(=O)(c1ccccc1)c1ccccc1 (configuration not stated) | i | -1.18 | x | x | 61.7* | x | -7.0
Nc1nc(-c2ccco2)c(-c2ccco2)s1 | i | 0.17 | -38.7 | 105.8 | 45.7 | 112.0 | x
CCC(/C=C1\Sc2ccc(OC)cc2N1CCO)=C\c1sc2ccc(OC)cc2[n+]1CCO | i | -0.81 | -41.7 | 0.9* | 100.2* | 2.5* | 100.3*
Cc1noc(/C=C/c2ccco2)c1S(=O)(=O)N1CCC(C(=O)NCc2ccco2)CC1 | i | -0.32 | x | 82.0 | 76.8* | 89.9 | -14.8
O=S(=O)(c1ccc(-c2csc(-c3cccnc3)n2)cc1)N1CCCCC1 | i | x | 60.0 | 99.3 | 78.3* | 89.9 | 39.5
Cc1cc(C)n2nc3nc4c(cc3c2n1)CCCC4 | i | -0.61 | 40.0 | 88.3 | 72.4* | 92.0 | -19.9
COc1ccc(NC(=O)N2CCN(c3cccc(C(F)(F)F)c3)CC2)cc1OC | i | 0.76 | 29.4 | 87.8 | 6.2 | 96.0 | x
Cc1ccc(NC(=O)Nc2sc(=S)n(C)c2C)cc1 | i | -0.04 | 16.1 | 98.2 | 58.6* | 95.1 | -16.6
Cn1c(=NC(=O)c2ccco2)sc2ccccc21 | i | -2.17 | -14.3 | x | 1.5 | x | x
Cc1ccc(O)c(-c2cc(-c3ccccc3C)[nH]n2)c1 | i | -0.43 | u | 20.2 | 54.7* | 13.8 | 20.4
N#CC(c1ccccc1)c1ccc2c(C(F)(F)F)cc(C(F)(F)F)nc2n1 (configuration not stated) | i | 0.41 | -41.9 | 8.4 | -3.1 | 14.0 | x
OC12CCCCC1C(c1ccc3c(c1)OCO3)N(Cc1ccccc1F)CC2 (configuration not stated) | i | -0.81 | -12.1 | 61.0 | 59.5* | 61.2 | 3.2
Cc1cccc(-c2cc3c(N=O)c4ccccc4c-3n[nH]2)c1 | i | -1.3 | x | x | 64.3* | x | 52.8*
Cc1ccc(-n2nnnc2SC(C)C(=O)Nc2ccccc2-c2ccccc2)cc1 (configuration not stated) | i | 0.1 | 55.1 | 82.8 | -2.3 | 82.3 | x
COc1ccccc1CNc1nc2ccccc2n1CCN1CCCCC1 | i | -1.13 | x | 25.4 | 60.9* | 23.6 | 8.9
COc1ccccc1CNC(=O)CCn1c(=O)oc2ccccc21 | i | 2.04 | x | 95.6 | -3.6 | 88.6 | x
